Screen size: about 2,100 compounds; about 1,100 (52%) were called active. About 27% were inconclusive and are not listed. Calls come from the whole dose curve; as a rule, active = well fitted inhibition curve with a large enough effect; inconclusive = small, poorly fitted or top-dose-only effect; inactive = no such curve, though single readings can be large or run the other way. The set was probably picked from earlier hits. Some of the results follow.
Potency is the fitted concentration of half-maximal effect.

Chain of DNA dC->dU-editing enzyme APOBEC-3G (Homo sapiens) (Q9HC16 whole entry, looked up): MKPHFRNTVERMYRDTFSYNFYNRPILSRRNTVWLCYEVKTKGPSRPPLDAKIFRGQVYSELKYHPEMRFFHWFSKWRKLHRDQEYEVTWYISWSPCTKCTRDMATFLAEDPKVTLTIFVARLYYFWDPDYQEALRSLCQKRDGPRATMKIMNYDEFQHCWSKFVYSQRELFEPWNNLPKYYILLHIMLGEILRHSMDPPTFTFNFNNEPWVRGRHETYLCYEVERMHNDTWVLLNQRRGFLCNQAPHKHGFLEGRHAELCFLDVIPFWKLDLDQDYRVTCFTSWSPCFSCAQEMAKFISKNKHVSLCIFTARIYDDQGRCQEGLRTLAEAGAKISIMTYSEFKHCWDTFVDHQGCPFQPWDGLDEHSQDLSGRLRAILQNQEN

In the test the target is DNA dC->dU-editing enzyme APOBEC-3G (Homo sapiens) (UniProt Q9HC16). Put plainly: qHTS for inhibitors of Vif-A3G interactions: Cherry picks counterscreen.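 For max response: max response given as percent of control signal.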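 Note: hits raise yellow fluorescence by blocking Vif-driven A3G-eYFP degradation; nearly all actives have a fitted effect of over 70% in size.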 Particulars: HeLa A3G-eYFP + Vif (tagged APOBEC3G with the HIV-1 protein that degrades it), eYFP fluorescence, 24 h. The method in brief:
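HeLa cells stably expressing A3G-eYFP and Vif were treated for 24 h at 37 deg C with compounds at several concentrations; yellow fluorescence (Ex 488 nm, Em 500-530 nm) read by Acumen Explorer, MG132 as positive control.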
In general terms: Quantitative high-throughput screening tests each substance at several concentrations.
On to `CCN(CC)c1ccc(/C=C/c2ccncc2)cc1`, for which the Potency is 4.61 µM (active).

In the case of `COC(=O)c1ccc(Cl)cc1NC(=O)N1CC=C(c2c[nH]c3ccccc23)CC1`, the Potency is 23.1 µM (active).

As for `CCOc1cc(Br)cc(/C=C2\SC(=Nc3ccccc3)NC2=O)c1O`, the max response was -7.55% (inactive).

Turning to `O=C(Cc1ccccc1)NCc1ccc(-n2cccc2)cc1`, the Potency is 1.4 µM (active).

Take `Nc1nonc1-c1nc2ccccc2n1CC(=O)Nc1cccc(C(F)(F)F)c1`: the Potency was 18.4 µM (active).

As for `CC[n+]1ccccc1/C=C/c1ccc(N(C)C)cc1`, the Potency is 20.6 µM (active).

With `CCOc1ccccc1C1NC(=O)c2ccccc2N1` (stereo not drawn), the Potency is 2.5 µM (active).

`Cc1ccc2c(/C=C/c3c[nH]c4ccccc34)ccnc2c1C`: the Potency was 5.8 µM (active).

Take `N#Cc1c(-c2ccccc2F)cc(C2CC2)nc1SCC(=O)c1cccs1`: the Potency was 14 µM (active).

`CN(C)S(=O)(=O)c1ccc2c(c1)/C(=C/c1cc3c([nH]1)CCCC3)C(=O)N2`: the Potency was 2.8 µM (active).

`CCCN1C(=O)/C(=C/C=C2\N(CC)c3ccccc3C2(C)C)SC1=S`: the Potency was 1.58 µM (active).

For `CN(C)c1ccc(/C=C2\Cc3ccccc3C2=O)cc1`, the Potency was 2.59 µM (active).

As to `COc1ccccc1NC(=O)Cc1ccc(-c2ccccc2)cc1`, the max response is -14.2% (inactive).

As for `O=C1CC(c2ccccc2)Cc2[nH]c(=O)c(-c3nc(-c4cccc(Cl)c4)cs3)cc21` (stereo not drawn), the Potency is 2.59 µM (active).

For the compound `CCN1C/C(=C\c2cccc([N+](=O)[O-])c2)C(=O)/C(=C/c2cccc([N+](=O)[O-])c2)C1`, the Potency is 11.2 µM (active).

For the compound `COc1cccc(-c2ccc3c(N)c(C(=O)c4ccc(Br)cc4)sc3n2)c1`, the Potency was 20.6 µM (active).

For `CC[n+]1c(/C=C/Nc2ccccc2)oc2ccc(OC)cc21`, the Potency was 14.6 µM (active).

As for `COC(=O)c1ccc(Oc2cc(C)nc(SC)n2)cc1`, the Potency was 8.86 µM (active).

For `Cc1cc(NC(=O)CSc2nc(-c3cccs3)nc3ccccc23)no1`, the Potency is 3.53 µM (active).

On to `N#CC1=C(S)N(c2ccc(F)cc2)C2(CCCCC2)NC1=O`, for which the max response is 4.28% (inactive).

With `Cc1ccc2nc(/C(C#N)=C/c3ccc(-c4ccccc4C(=O)O)o3)[nH]c2c1`, the max response is 43.5% (inactive).

Take `CN1CCN(c2ccc([N+](=O)[O-])cc2C(=O)c2ccc(Br)cc2)CC1`: the Potency was 4.98 µM (active).

As for `COc1cc(C(=O)Nc2ccc3c(c2)ncn3C)cc(OC)c1OC`, the Potency was 7.04 µM (active).

As to `COc1ccc(N/C=C2\C(=O)CCc3c2oc2cc(Cl)c(O)c(Cl)c32)cc1`, the max response is -5.39% (inactive).

As for `COc1ccc(S(=O)(=O)Nc2cc(Sc3ncn[nH]3)c(O)c3ccccc23)cc1`, the max response is -11.5% (inactive).

On to `C=CCN1C=CC(=CC=C(C#N)C#N)C=C1`, for which the Potency was 12.5 µM (active).

For `COc1cccc(-c2ccc3c(N)c(C(=O)c4ccc(Cl)cc4)sc3n2)c1`, the Potency is 20.6 µM (active).

As to `C/C(=N\NC(=S)NCc1ccccc1)c1cccs1`, the max response is -28.6% (inactive).

`Cc1c(CCCl)c(Cl)n2c(nc3ccccc32)c1C#N`: the Potency was 9.94 µM (active).

Turning to `O=C(O)c1cc(-c2ccc(/C=C3/SC(=S)N(Cc4ccccc4)C3=O)o2)ccc1Cl`, the Potency is 18.4 µM (active).

`COc1cc(N2CCCC2)c(OC)cc1/C=C(/C#N)c1ccc(F)cc1`: the Potency was 8.2 µM (active).

In the case of `CCC(C)Sc1ccc(-c2nc3cc(C)ccn3c2NC2CCCCC2)cc1` (stereo not drawn), the max response was 26.9% (inactive).

For the compound `Nc1nc(SCc2ccc(Cl)cc2Cl)nc2nc3c(cc12)CCCC3`, the Potency was 23.1 µM (active).

As to `COc1ccc(NC(=O)c2oc3ccc(S(=O)(=O)N4CCOCC4)cc3c2C)cc1`, the max response was 9.65% (inactive).

As for `O=C(Cn1ncc(Cl)c(Cl)c1=O)NC(=O)NC1CCCCC1`, the Potency was 14 µM (active).

Regarding `COc1ccc(C(=O)/C=C/Nc2ccc([N+](=O)[O-])cc2C)c(OC)c1`, the Potency is 23.1 µM (active).

As for `COc1cc(N(C)C)c(OC)cc1/C=C/c1ccnc2ccccc12`, the Potency is 23.1 µM (active).

Regarding `COc1cc2nc(SCC(=O)NCc3ccco3)n(Cc3ccc(Cl)cc3)c(=O)c2cc1OC`, the max response is -29.6% (inactive).

For `CCc1ccc2nc(SCC(=O)Nc3ccccc3N3CCOCC3)c(C#N)cc2c1`, the Potency was 1.64 µM (active).

Turning to `CN1CCc2c(sc(NC(=O)CSc3ccc(F)cc3)c2-c2nc3ccccc3s2)C1`, the Potency is 2.59 µM (active).

For the compound `O=C(Nc1cc(Cl)cc2c1-c1ccc(Cl)cc1C2O)C(Cl)Cl` (stereo not drawn), the max response is -14.6% (inactive).

In the case of `COC(=O)c1c(N2C(=O)[C@H]3[C@@H](C2=O)[C@]2(C(=O)Nc4c(C)cccc42)N2CCC[C@@H]32)sc(C)c1C`, the Potency is 6.27 µM (active).

For `Clc1ccccc1/C=N/NC1=Nc2cccc3cccc1c23`, the Potency is 9.2 µM (active).

In the case of `C=CCNc1nc(-c2ccccc2)c(C(=O)OCC)cc1C#N`, the Potency is 7.04 µM (active).

As to `COc1cccc(C2CC(c3ccccc3)=NN2S(=O)(=O)c2ccc(C)cc2)c1OC` (stereo not drawn), the Potency was 18.4 µM (active).

On to `COc1ccc(S(=O)(=O)N2c3ccccc3OCC2CC(=O)O)cc1` (stereo not drawn), for which the Potency was 12.5 µM (active).

For the compound `COc1ccc(CN(C(C)=O)c2cccc(C)c2C)cc1`, the Potency was 17.7 µM (active).

As to `CCCOc1ccc(NC(=O)CC2C(=O)N(c3ccc(OCC)cc3)C(=S)N2C2CC2)cc1` (stereo not drawn), the max response was -18.2% (inactive).

`CCCOc1ccccc1C1CC(=O)NC2=C1C(=O)CCC2` (stereo not drawn): the Potency is 6.27 µM (active).

In the case of `O=C(NC(=S)N1CCN(C2CCCCC2)CC1)c1ccccc1`, the max response was -11.9% (inactive).

Turning to `Cc1ccc(C=NNC(=O)c2cc(-c3cccnc3)nc3ccccc23)o1`, the Potency is 15.8 µM (active).

With `c1ccc2c(CCc3c[nH]c4ccccc34)ccnc2c1`, the Potency is 16.4 µM (active).

With `Cc1[nH]c2ccccc2c1/C=N/NC(=O)c1cc(-c2ccncc2)nc2ccccc12`, the Potency was 9.94 µM (active).

As for `CC(=O)N1CCc2c(sc(NC(=O)CSc3ccccc3)c2-c2nc3ccccc3s2)C1`, the Potency was 29.1 µM (active).

Regarding `COCCCNC(=S)N/N=C/c1ccc(OC)cc1`, the max response is -8.47% (inactive).

For `O=C1[C@@H]2[C@@H](CN3CN(c4ccccc4)N=C(c4ccccc4)[C@@]23c2ccccc2)C(=O)N1c1ccccc1`, the max response was 3.63% (inactive).

With `CCCOc1ccc2cc(C(=O)NCc3ccccc3)c(=O)oc2c1`, the max response is -5.24% (inactive).

`CNc1ccc(/C=C/c2ccnc3ccccc23)cc1`: the Potency was 16.4 µM (active).

For the compound `O=C(N/N=C/c1cccc2ccccc12)c1n[nH]c2c1CCCC2`, the Potency was 3.53 µM (active).

Consider `COc1ccc(NC(=O)C2(C)Cc3c(-c4cccc(C(N)=O)c4)ccnc3O2)cc1` (stereo not drawn), for which the Potency is 4.44 µM (active).

With `COc1ccc(NC(=O)C2(C)Cc3c(-c4cccc(C(N)=O)c4)ccnc3O2)cn1` (stereo not drawn), the Potency was 7.9 µM (active).

`Oc1ccc(-c2nc(-c3ccc(O)c(O)c3)cs2)cc1`: the Potency was 0.994 µM (active).

Take `CSc1ccc(/C=N/NC(=O)c2ccccc2Cl)cc1`: the Potency is 12.5 µM (active).

In the case of `COc1ccc(C(=O)c2sc3nc(C)cc(-c4cccs4)c3c2N)cc1`, the Potency was 20.6 µM (active).

Turning to `NC(=O)c1ccccc1NC(=S)NC(=O)CCc1ccccc1`, the Potency was 5.59 µM (active).

With `CCc1cc[n+](-c2nc3ccccc3nc2[N-]S(=O)(=O)c2ccc(Br)s2)cc1`, the Potency is 23.1 µM (active).

As to `O=C(Nc1ccc(Cl)cc1)Nc1ccon1`, the max response was -27.2% (inactive).

Regarding `CCn1c(SCC(=O)Nc2cccc(O)c2)nc2c1c(=O)n(C)c(=O)n2C`, the max response is -1.18% (inactive).

As for `Cc1ccc2c(Cl)c(C)c(N3CCCC3)nc2n1`, the max response was -28.8% (inactive).

Turning to `CS(=O)(=O)N1N=C(c2ccccc2)CC1c1ccc2c(c1)OCO2` (stereo not drawn), the Potency was 12.5 µM (active).

Consider `Cc1ccc(O)c(NC(=O)c2cc(-c3ccccc3O)no2)c1`, for which the Potency is 23.1 µM (active).

Turning to `Cc1ccc(CNC(=O)c2cccc3c2C(=O)c2ccc(N4CCCCC4)cc2S3(=O)=O)cc1`, the Potency was 18.4 µM (active).

With `S=C(NCCSCc1ccc(Cl)cc1)Nc1ccccc1`, the max response is -13.3% (inactive).

On to `COc1ccc(N/C=C\C(=O)c2ccc(Br)cc2)cc1OC`, for which the Potency is 18.4 µM (active).

On to `CCN1/C(=C/C=C2/SC(=Nc3cccc4ncccc34)N(C)C2=O)Sc2ccccc21`, for which the Potency was 4.11 µM (active).

Regarding `Cc1ccc2c(c1)sc(-c1ccc(N(C)C)cc1)[n+]2C`, the Potency was 2.91 µM (active).

As to `O=C(N/N=C/c1c[nH]c2ccccc12)C1COc2ccccc2O1` (stereo not drawn), the Potency was 14 µM (active).

As for `c1ccc(-c2cccc(-c3ccccn3)n2)nc1`, the max response was -27.5% (inactive).

With `Cc1cc(NC(=O)COC(=O)c2ccc(S(=O)(=O)N3CCCc4ccccc43)cc2)no1`, the Potency was 4.44 µM (active).

Take `CC(=O)n1cc(/C=N/NC(=O)c2sc(C)nc2C)c2ccccc21`: the Potency is 17.7 µM (active).

On to `CC(=O)c1cccc(-c2ccnc3c2CC(C(=O)Nc2ccc(Cl)cc2)O3)c1` (stereo not drawn), for which the Potency was 12.5 µM (active).

Regarding `CCCn1nc(C(=O)N2CC(=O)Nc3ccccc32)c2ccccc2c1=O`, the Potency was 7.04 µM (active).

For the compound `COc1ccc(NC2=CC(=O)CC(c3ccccc3)C2)c(OC)c1` (stereo not drawn), the Potency is 11.2 µM (active).

Regarding `COc1ccc2c(c1)c1nc3ccccc3nc1n2Cc1ccc(OC(C)C)c(OC)c1`, the Potency was 23.1 µM (active).

Turning to `O=C1OCC2=C1C(c1ccc3c(c1)OCO3)c1cc3c(cc1O2)OCO3` (stereo not drawn), the Potency is 2.23 µM (active).

Take `COc1ccc(-c2cc(NC(C)=O)c3ncc(-c4cc(OC)c(OC)c(OC)c4)n3c2)cn1`: the Potency is 5.59 µM (active).

On to `Cc1cc(/C=C2\SC(=S)N(Cc3ccco3)C2=O)c(C)n1-c1cccnc1`, for which the Potency is 9.2 µM (active).

`Cc1c(C(=O)N2CCOCC2)[nH]c2c1C(=O)CC(c1ccccc1Cl)C2` (stereo not drawn): the Potency is 8.86 µM (active).

As for `CN(C)c1ccc(/C=C/c2cnnc3ccccc23)cc1`, the Potency was 20.6 µM (active).

For the compound `CCCN1C=CC(=CC=C(C#N)C#N)C=C1`, the Potency is 9.94 µM (active).

As to `Cc1c(/C=N\NC(=O)c2cc3ccccc3o2)c2ccccc2n1C`, the Potency was 3.96 µM (active).

As to `CCOC(=O)c1c(-c2ccc(C)cc2)csc1NC(=O)/C(C#N)=C/c1ccc(O)c(OC)c1`, the max response was 57.5% (inactive).

Regarding `COc1ccccc1C1=NOC(COc2ccc3c(C)cc(=O)oc3c2)C1` (stereo not drawn), the Potency was 0.559 µM (active).

Values taken from PubChem BioAssay AID651813 (National Center for Advancing Translational Sciences (NCATS), 2012).
